In PubChem BioAssay (NCATS):
Inconclusive results are not listed. A call without a number means that no potency is given here. Activity calls are given as the source filed them. Calls come from the whole dose curve; as a rule, active = well fitted activation curve with a large enough effect; inconclusive = small, poorly fitted or top-dose-only effect; inactive = flat fitted curve, though single readings scatter.

Assay: qHTS for Activators of p53 Stress Response Pathway screened against the NCATS CANVASS Library (AID 1347388)
Conditions: p53RE-bla HCT-116, beta-lactamase reporter, 16 h; series mostly up to 46.1 µM
Description: Natural products and their derivatives continue to be wellsprings of nascent therapeutic potential. However, many laboratories have limited resources for biological evaluation, leaving their previously isolated or synthesized compounds largely or completely untested. To address this issue, the Canvass library of natural products was assembled (https://tripod.nih.gov/canvass), in collaboration with academic and industry researchers, for quantitative high-throughput screening (qHTS) across a diverse set of cell-based and biochemical assays. The pure (>85% purity by liquid chromatography/mass spectrometry [LC/MS]) Canvass library of 346 natural products were submitted by 45 academic laboratories and companies around the world. We collected pure natural products to circumvent deconvolution and structure elucidation due to time and resource limitations. The library was formatted into 1536-well plates and evaluated in 50 qHTS (in an 11-pnt concentration series) bioassays with broad scope of disease-relevant mechanisms. The resulting data set from 50 different assays was then systematically analyzed to identify overall trends and specific natural products with interesting biological activities. Reported herein are the results of each individual qHTS and their corresponding assay protocol. This assay measures compound activation of the p53 signaling pathway in cells using a beta-lactamase reporter gene. The p53RE-bla HCT-116 cell line (Invitrogen) contains a stably integrated beta-lactamase reporter gene under control of the p53 response elements. The activation of the report gene under culture conditions can be detected by fluorescence intensity. National Center for Advancing Translational Sciences (NCATS), Rockville, MD National Institute of Health (NIH), Bethesda, Maryland
p53-screen protocol: 1. In black-clear bottom 1536-well plate, 5 uL of p53RE-bla HCT-116 cell suspension was dispensed using a Multidrop Combi (Thermo Fisher Scientific) at a final concentration of 4000 cells / well. 2. The assay plates were incubated for 5 hours at 37C, 5% CO2. 3. […] of compounds (in DMSO; columns 5-48), vehicle control DMSO, and positive control were pin transferred into the assay plates using the Kalypsis pin tool (Wako USA) equipped with a 1536-well pin heads. This yields a final CANVASS compound concentration of 0.4 nM - […]. 4. The assay plates were incubated for 16 hours at 37C, 5% CO2. 5. After incubation, 1 uL of CCF4 dye was added per well using the BioRAPTR dispenser 6. The plates were incubated for 2 hours at room temperature. 7. The fluorescence readout was obtained using the EnVision microplate reader (PerkinElmer) equipped with a 405 nm excitation and 460 nm and 530 nm emission filters. The ratio of 460 nm / 530 nm readout was calculated and used for data analysis. 8. To access cellular viability and compound toxicity, 4 uL of CellTiter-Glo was added to the wells using the BioRAPTR dispenser. 9. The assay plates were further incubated for 30 minutes at room temperature. 10. Luminescence signal was obtained using the ViewLux plate reader (PerkinElmer) using the clear emission filter and 1x binning, 2 second exposure settings.
Potency is the fitted concentration of half-maximal effect.

With O=c1cc(-c2ccc(O)cc2)oc2cc(O)c([C@@H]3OC(CO)[C@H](O)[C@@H](O)[C@H]3O)c(O)c12 (stereo not given in full) as the compound, how does the Potency read?
Its Potency is “inactive”.

Which Potency does the source give for CN1CCc2cc3c(c4c2C1(C)C(=O)c1cc(O)ccc1-4)OCO3 (stereo not given) here?
The Potency was “inactive”.

With C/C(=C\[C@H](C)C(=O)/C=C/CC1CC(=O)NC(=O)C1)[C@@H]1OC(=O)CCCC/C=C/[C@H](O)[C@@H](O)[C@@H]1C as the compound, how does the Potency read?
The Potency was “inactive”.

Which Potency does the source give for CC1=C[C@H]2[C@H]3C(=O)C(c4ccc(O)cc4)=C[C@@]3(c3ccc(O)cc3)[C@@H]1C(=O)[C@]2(C)O here?
The Potency was 0.331 µM (active).

For C=C1CCC2C(C)(C(=O)O)CCC(CC/C(C)=C/C(=O)NC(CCC(N)=O)C(=O)O)[C@@]2(C)C1 (stereo not given in full), which Potency is on record?
Its Potency is “inactive”.

Which Potency does the source give for CO[C@H]1[C@@H](OC(=O)/C(C)=C\[C@@H]2O[C@@H]2[C@H]2O[C@H]2C)[C@H](O)[C@H](OCC23C[C@@H]4[C@H](C)CC[C@H]4C4(C=O)CC2C=C(C(C)C)C34C(=O)O)O[C@@H]1C (stereo not given in full) here?
The Potency was “inactive”.

For COC(=O)[C@@]12Oc3cccc(O)c3C(O)=C1C(=O)C[C@H](C)[C@H]2O, which Potency is on record?
The Potency was “inactive”.

With O[C@H]1c2ccccc2-c2c3c(cc4c2[C@@H]1NCC4)OCO3 as the compound, how does the Potency read?
The Potency was 13.2 µM (active).

For CN1C(=O)C(=O)N2C(=C[C@]3(c4c[nH]c5ccccc45)c4ccccc4N[C@H]23)C1=O, which Potency is on record?
Its Potency is “inactive”.

With COc1cc2c(cc1OC)[C@@H](c1ccc3c(c1)OCO3)C(C)C(C)C2=O (stereo not given in full) as the compound, how does the Potency read?
The Potency was “inactive”.

With C/C=C/C(=O)C1(O)CC2CC(C(=O)O)CC(C)C2C1C1=C2C(=O)NC(=O)C2=C(CCCCC)C(C)O1 (stereo not given) as the compound, how does the Potency read?
Its Potency is 7.41 µM (active).

Which Potency does the source give for C/C=C1/C2=CCCN3C(=O)O[C@H]([C@H]1O)[C@H]23 here?
The Potency was “inactive”.

Which Potency does the source give for C/C=C/[C@H]1[C@H]2C(=O)c3c(O)c(C)c(O)c(C)c3[C@]1(C(=O)O)C(=O)C=C2C here?
The Potency was “inactive”.

With O=Cc1ccc2n1C[C@]1(OC2)O[C@H](CO)[C@@H](O)[C@@H]1O as the compound, how does the Potency read?
The Potency was “inactive”.

With C[C@@]12CCC[C@@](C)(C(=O)O)[C@H]1CC[C@@]13C[C@@H](CC[C@H]12)[C@](C)(O)C3 as the compound, how does the Potency read?
The Potency was “inactive”.

With C=C(C)C(=O)O[C@H]1C[C@@]2(C)OC(=CC2=O)/C(C)=C\[C@H]2OC(=O)C(=C)[C@H]12 as the compound, how does the Potency read?
The Potency was “inactive”.

With CN1CC[C@]23c4ccccc4N[C@H]1[C@]21CCN(C)[C@H]3Nc2ccccc21 as the compound, how does the Potency read?
Its Potency is “inactive”.

For CC(=O)c1c(C)cc2c(c1O)C(=O)c1c(O)cc(O)cc1C2=O, which Potency is on record?
Its Potency is “inactive”.

Which Potency does the source give for Cc1cc(O)cc2c1C(=O)c1c(O)cc(O)cc1C2=O here?
Its Potency is “inactive”.

With C=C1C[C@H]2O[C@@H]3[C@@H]4[C@H](CC[C@@](C)(O)[C@@H]42)[C@H](C)COC3(C)[C@@H](OC(=O)CCCCCCC)C[C@H]1O (stereo not given in full) as the compound, how does the Potency read?
The Potency was “inactive”.

Which Potency does the source give for CC[C@H](O)CCCCC[C@@H]1NC(=O)[C@H]2CCCCN2C(=O)[C@H]([C@H](C)CC)NC(=O)[C@H](Cc2cn(OC)c3ccccc23)NC1=O here?
Its Potency is “inactive”.

Which Potency does the source give for C[C@H]1CCC2(OC1)O[C@H]1C[C@H]3[C@@H]4CC(=O)[C@]5(O)C[C@H](O)CC[C@@]5(C)[C@H]4CC[C@@]3(C)[C@H]1[C@H]2C (stereo not given in full) here?
Its Potency is 23.4 µM (active).

With CO[C@@H](C[C@@H](C)[C@@H](O)/C=C/C=C/CNC(=O)C(C)(C)[C@H](O)\C(C)=C/C=C\C=C\Cc1cnco1)[C@]1(O)[C@@H](C)C(=O)N(C)[C@@]12COC2=O as the compound, how does the Potency read?
The Potency was “inactive”.

For [C-]#[N+][C@@]12C(=O)[C@@H]3[C@@H](O[C@@]4(C(=O)N(C)c5cccc1c54)C3(C)C)C(=O)[C@@]2(C)C=C, which Potency is on record?
The Potency was “inactive”.

With Cc1occ2c1C(=O)c1c(cc(O)c(O)c1O)C2=O as the compound, how does the Potency read?
Its Potency is 11.7 µM (active).

Which Potency does the source give for C/C(=C\[C@@H](C)CC/C=C/CC/C=C/C(=O)O)[C@@H](O)[C@H](C)C(=O)CCCC1CC(=O)NC(=O)C1 here?
Its Potency is “inactive”.

For O=C(OC[C@H]1O[C@@H](OC(=O)c2cc(O)c(O)c(O)c2)[C@H](OC(=O)c2cc(O)c(O)c(O)c2)[C@@H](OC(=O)c2cc(O)c(O)c(O)c2)[C@@H]1OC(=O)c1cc(O)c(O)c(O)c1)c1cc(O)c(O)c(O)c1, which Potency is on record?
The Potency was 11.7 µM (active).

With C/C(=C\[C@H](C)C(=O)CCCC1CC(=O)NC(=O)C1)[C@@H]1OC(=O)/C=C/CC/C=C/[C@H](O)[C@@H](O)[C@@H]1C as the compound, how does the Potency read?
Its Potency is “inactive”.

Which Potency does the source give for C[C@@H]1CC[C@]2(C(=O)O)CC[C@]3(C)C(=C2[C@H]1C)CC[C@@H]1[C@@]2(C)CC[C@H](O)C(C)(C)[C@@H]2CC[C@]13C here?
The Potency was “inactive”.

Which Potency does the source give for COc1cc(C2C3=C(Cc4cc5c(cc42)OCO5)C(=O)OC3)cc(OC)c1OC (stereo not given) here?
The Potency was “inactive”.

With CC[C@@H]1C[C@@]2(CC)OC(=O)[C@@]3(CC)[C@H](CC)[C@@H]1[C@@H]23 as the compound, how does the Potency read?
The Potency was “inactive”.

With CC(CCC[C@]1(C)C(=O)C=C[C@@]23C[C@]4(C)O[C@@H](C[C@@H]4[C@H]2O)C31)C(=O)O (stereo not given in full) as the compound, how does the Potency read?
Its Potency is “inactive”.

For C/C(=C\[C@@H](C)CC/C=C/CC/C=C/C(=O)O)[C@H](O)[C@H](C)C(=O)CCCC1CC(=O)NC(=O)C1, which Potency is on record?
Its Potency is “inactive”.

With CC(C)=CCC[C@]12c3cc4c(cc3CC[C@@]1(C)[C@H](C)CC[C@@H]2O)[nH]c1ccccc14 as the compound, how does the Potency read?
Its Potency is “inactive”.

Which Potency does the source give for C=C(Cl)[C@](Cl)(CBr)CC[C@@H](Br)C(C)(C)Cl here?
Its Potency is “inactive”.

Which Potency does the source give for COC1C(C)OC(OCC23C[C@@H]4[C@H](C)CC[C@H]4C4(C=O)CC2C=C(C(C)C)C34C(=O)O)[C@@H](O)[C@H]1O (stereo not given in full) here?
The Potency was “inactive”.

With CC(C)=CCC/C(C)=C/Cc1cc([C@@H]2CC(=O)c3c(cc(O)c(CC=C(C)C)c3O)O2)ccc1O as the compound, how does the Potency read?
The Potency was “inactive”.

With C[C@@]12C[C@@H](C[C@@H]3C(=O)O[C@@H](c4ccoc4)[C@H](OC(=O)c4ccccc4)[C@@H]31)OC2=O as the compound, how does the Potency read?
Its Potency is “inactive”.

With C=C[C@]1(C)CC[C@@H]([C@H](C)C(=O)CC=C(C)C)O1 as the compound, how does the Potency read?
Its Potency is “inactive”.

Which Potency does the source give for C=C[C@@](C)(O)CC[C@@H]1[C@@]2(C)CCCC(C)(C)[C@@H]2CC[C@@]1(C)O here?
The Potency was “inactive”.
